The source of these data is ChEMBL document CHEMBL3988442, “University of Dundee, Small-Polar-MMV Screening Library” (2021).

Measured potencies and affinities stand elsewhere.

Chain of Protein translocase subunit SecA (Escherichia coli (strain K12)) (P10408 whole entry): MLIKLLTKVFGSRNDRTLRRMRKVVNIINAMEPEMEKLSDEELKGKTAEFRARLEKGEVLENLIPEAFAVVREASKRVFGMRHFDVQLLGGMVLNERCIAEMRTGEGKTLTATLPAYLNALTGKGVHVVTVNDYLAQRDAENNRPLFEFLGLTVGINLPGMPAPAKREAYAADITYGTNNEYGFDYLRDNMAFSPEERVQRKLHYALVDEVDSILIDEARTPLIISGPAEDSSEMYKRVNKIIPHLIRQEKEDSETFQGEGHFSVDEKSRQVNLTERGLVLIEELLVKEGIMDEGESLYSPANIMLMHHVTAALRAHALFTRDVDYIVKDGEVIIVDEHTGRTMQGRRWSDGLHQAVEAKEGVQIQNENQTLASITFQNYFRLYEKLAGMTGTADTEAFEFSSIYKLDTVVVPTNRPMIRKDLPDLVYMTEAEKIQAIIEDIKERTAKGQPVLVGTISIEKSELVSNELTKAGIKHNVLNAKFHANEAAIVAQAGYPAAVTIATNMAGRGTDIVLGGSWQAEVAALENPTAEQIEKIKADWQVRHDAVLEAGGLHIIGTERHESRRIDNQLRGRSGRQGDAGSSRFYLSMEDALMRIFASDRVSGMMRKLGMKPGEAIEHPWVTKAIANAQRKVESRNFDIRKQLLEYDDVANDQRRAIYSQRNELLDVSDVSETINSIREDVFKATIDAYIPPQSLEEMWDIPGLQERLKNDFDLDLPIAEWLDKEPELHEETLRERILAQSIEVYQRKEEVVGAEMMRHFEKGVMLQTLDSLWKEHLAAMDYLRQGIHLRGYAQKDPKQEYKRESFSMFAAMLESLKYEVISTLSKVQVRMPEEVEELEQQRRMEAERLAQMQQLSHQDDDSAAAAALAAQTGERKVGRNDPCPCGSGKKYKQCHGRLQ

One assay addresses Protein translocase subunit SecA (Escherichia coli (strain K12)) (UniProt P10408). The assay can be described thus: Assay to Identify E. coli SecA ATPase Inhibitors. The format is functional. Also on record: scale not given: direction of the effect not stated beside the values. The following applies: 30 µM.
With `CC(=O)N1CCCC1c1nccc(C)n1` (stereo not drawn), the Percent Effect was -4.82%.
Same read-out and setting: in the case of `CN(Cc1nccn1CC(F)(F)F)C(=O)c1cccc(C#N)c1` it was -3.37%; in that of `COc1ccc(-c2noc(CNC(C)Cn3cccn3)n2)c(OC)c1` (stereo not drawn), -5.86%; in that of `NCC(=O)N1CCCC(c2cncc(Nc3ncccn3)n2)C1` (stereo not drawn), -3.81%.
On the same count and under the same terms, in the case of `O=C(Cc1ccccc1)N1CCC2(CC(=O)N(c3ccsc3)C2)C1` (stereo not drawn) it was -0.7%.
Turning to `CCCSCC(=O)NS(=O)(=O)c1ccc2c(c1)OCCO2`, the Percent Effect is -2.66%.
Same read-out and setting: in the case of `O=C(NC1CC1)[C@H]1C[C@@H]2CCN(CCc3ccccc3)C[C@H]2O1` it was 2.18%; in that of `OC1CCCN(Cc2c(-c3ccco3)[nH]c3ncccc23)C1` (stereo not drawn), -4.22%; in that of `Cn1cccc1C1CCCN1C(=O)NCCCn1cccn1` (stereo not drawn), -1.96%.
Same read-out and setting: in the case of `O=C(NC1(c2nnn(CCO)n2)CCCC1)c1ccccc1` it was -3.12%; in that of `O=C(Cc1ccccc1)N1CCC2(CC(=O)N(c3cccc(F)c3)C2)C1` (stereo not drawn), -5.5%; in that of `c1cncc(C2COC3(CCN(CC4CC4)CC3)C2)c1` (stereo not drawn), -5.88%.
Still for that read-out and setting: with `Cc1nc(C2CCCN(C(=O)c3ccc(OCC4CC4)cc3)C2)no1` (stereo not drawn) the figure was -11%; with `Cc1ncsc1C(=O)NC1CCN(CCC(N)=O)CC1`, -5.32%.
For the compound `CCn1cc(N)c(C(=O)NCc2cnn(C)c2)n1`, the Percent Effect is -3.38%.
Consider `O=C(NCCNc1ccc(C(F)(F)F)cn1)c1ccc(Br)cc1F`, for which the Percent Effect is -3.12%.
Regarding `CCc1ccc(C(=O)N2CCCC(c3noc(CC)n3)C2)o1` (stereo not drawn), the Percent Effect is -0.983%.
Still for that read-out and setting: in the case of `CN(c1ccc(C(=O)NCCCN2CCOCC2)c(Cl)c1)S(C)(=O)=O` it was -5.85%; in that of `CCN1CCCC1CN(CCN(C)C)S(=O)(=O)c1ccc(C#N)cc1` (stereo not drawn), -3.88%.
On to `CN(C)C(C)(C)CNC(=O)C(C)(C)c1ccccc1F`, for which the Percent Effect is -0.22%.
As for `Cc1cccc(CCC(=O)N2CCOCC2c2c(C)n[nH]c2C)c1` (stereo not drawn), the Percent Effect is -3.35%.
On the same count and under the same terms, with `COc1ccc(NC(=O)c2ccc[nH]2)c(N2CCN(C(C)=O)CC2)n1` the figure was -1.32%.
As for `CS(=O)(=O)NCC1CCCN(C(=O)Nc2ccccc2Cl)C1` (stereo not drawn), the Percent Effect was -1.65%.
For the compound `O=c1cc2c(nn1CN1CCOCC1)CCC2`, the Percent Effect was -2.09%.
On the same count and under the same terms, with `CN(C)C(CNC(=O)c1cccc(-n2cnnn2)c1)c1ccccc1Cl` (stereo not drawn) the figure was -1.38%.
Same read-out and setting: with `COc1cccc2c1ccn2CCNC(=O)C(C)C` the figure was -1.68%; with `CCc1ncncc1C(=O)N1CCCN(Cc2ccc(C)cc2)CC1`, -6.16%.
On the same count and under the same terms, in the case of `CC(NC1(CNC(=O)C(C)(C)C#N)CCOCC1)c1ccccc1` (stereo not drawn) it was -11.4%; in that of `COc1ccc(CN2C[C@@H]3OCCN(CC4CCCO4)[C@@H]3C2)cc1` (stereo partly drawn), -0.662%; in that of `Cc1cc(C)c(CNC(=O)N2CCN(c3cnccn3)CC2)c(=O)[nH]1`, -7.87%.
For `Cc1nc(CN(Cc2cccs2)C2CCS(=O)(=O)C2)oc1C` (stereo not drawn), the Percent Effect is -3.68%.
For the compound `CCOc1ccc(S(=O)(=O)NC(=O)CCC2CCCO2)cc1` (stereo not drawn), the Percent Effect is -3.8%.
Same read-out and setting: with `CC(C)NC(=O)N1CC[C@@H]2CN(Cc3ccccc3)S(=O)(=O)[C@@H]2CC1` the figure was -7.87%; with `CN(Cc1ccc(F)cc1)C(=O)CN1CCCC(Cn2cncn2)C1` (stereo not drawn), -2.63%; with `CNS(=O)(=O)c1ccc(C(=O)N2CCCC(n3cccn3)C2)cc1` (stereo not drawn), -7.19%.
Still for that read-out and setting: in the case of `Cc1ccc(F)c(-n2nnc(C(=O)O)c2-c2ccncc2)c1` it was -0.715%; in that of `CN(C)c1ccc(C(=O)NCC2(O)CCOCC2)cc1`, -4.98%.
For the compound `CNS(=O)(=O)CCCN1CCCC1c1cc(C)on1` (stereo not drawn), the Percent Effect is -2.37%.
Still for that read-out and setting: in the case of `CCN1CC2(CC1=O)CN(Cc1cccs1)CCN(C(=O)C(C)C)C2` (stereo not drawn) it was -5.19%.

A further assay concerns the target T1, Ubiquitin-activating enzyme e1, putative (Leishmania donovani (strain BPK282A1)) (UniProt E9BSI1).
T1 sequence (whole entry): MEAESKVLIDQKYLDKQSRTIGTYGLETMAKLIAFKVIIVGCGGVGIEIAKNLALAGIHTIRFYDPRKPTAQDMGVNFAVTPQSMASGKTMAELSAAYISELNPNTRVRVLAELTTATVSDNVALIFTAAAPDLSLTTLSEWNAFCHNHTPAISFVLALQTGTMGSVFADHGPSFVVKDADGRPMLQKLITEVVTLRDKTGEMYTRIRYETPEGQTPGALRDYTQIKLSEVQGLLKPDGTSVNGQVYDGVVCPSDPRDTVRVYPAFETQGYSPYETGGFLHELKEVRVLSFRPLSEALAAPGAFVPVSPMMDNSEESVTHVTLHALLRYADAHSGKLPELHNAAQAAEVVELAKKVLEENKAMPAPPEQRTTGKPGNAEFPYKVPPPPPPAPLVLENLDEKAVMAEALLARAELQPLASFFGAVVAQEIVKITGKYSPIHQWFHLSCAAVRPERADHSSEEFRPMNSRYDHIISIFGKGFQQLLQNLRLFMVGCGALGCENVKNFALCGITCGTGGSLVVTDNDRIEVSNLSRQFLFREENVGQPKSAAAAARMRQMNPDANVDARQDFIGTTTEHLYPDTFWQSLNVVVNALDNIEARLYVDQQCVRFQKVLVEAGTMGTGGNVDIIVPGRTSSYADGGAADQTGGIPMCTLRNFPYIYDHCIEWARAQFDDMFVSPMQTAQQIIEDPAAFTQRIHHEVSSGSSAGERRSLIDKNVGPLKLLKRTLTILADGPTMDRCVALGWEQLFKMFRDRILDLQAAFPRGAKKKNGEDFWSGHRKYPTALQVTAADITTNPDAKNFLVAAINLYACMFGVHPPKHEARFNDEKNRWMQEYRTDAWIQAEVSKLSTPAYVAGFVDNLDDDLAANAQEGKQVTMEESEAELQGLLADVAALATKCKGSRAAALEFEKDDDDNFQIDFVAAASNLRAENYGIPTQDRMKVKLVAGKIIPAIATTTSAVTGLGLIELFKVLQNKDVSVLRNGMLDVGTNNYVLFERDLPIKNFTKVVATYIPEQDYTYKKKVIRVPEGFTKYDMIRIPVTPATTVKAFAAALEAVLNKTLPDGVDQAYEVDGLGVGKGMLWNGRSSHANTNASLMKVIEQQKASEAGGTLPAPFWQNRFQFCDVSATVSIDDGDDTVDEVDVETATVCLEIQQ
The assay can be described thus: Leishmania donovani Ubiquitin Activating Enzyme (LdE1). The format is functional. Also on record: scale not given: direction of the effect not stated beside the values. The following applies: 30 µM.
Regarding `CC(=O)N1CCCC1c1nccc(C)n1` (stereo not drawn), the Percent Effect worked out at 8%.
The same measure, in the same setting: with `CN(Cc1nccn1CC(F)(F)F)C(=O)c1cccc(C#N)c1` the figure was -2.63%; with `COc1ccc(-c2noc(CNC(C)Cn3cccn3)n2)c(OC)c1` (stereo not drawn), 31.6%; with `NCC(=O)N1CCCC(c2cncc(Nc3ncccn3)n2)C1` (stereo not drawn), 9.46%.
For the compound `O=C(Cc1ccccc1)N1CCC2(CC(=O)N(c3ccsc3)C2)C1` (stereo not drawn), the Percent Effect turned out to be 8.11%.
Turning to `CCCSCC(=O)NS(=O)(=O)c1ccc2c(c1)OCCO2`, the Percent Effect was -2.63%.
The same measure, in the same setting: with `O=C(NC1CC1)[C@H]1C[C@@H]2CCN(CCc3ccccc3)C[C@H]2O1` the figure was 10.7%; with `OC1CCCN(Cc2c(-c3ccco3)[nH]c3ncccc23)C1` (stereo not drawn), 25.7%; with `Cn1cccc1C1CCCN1C(=O)NCCCn1cccn1` (stereo not drawn), 2.67%.
The same measure, in the same setting: with `O=C(NC1(c2nnn(CCO)n2)CCCC1)c1ccccc1` the figure was 8%; with `O=C(Cc1ccccc1)N1CCC2(CC(=O)N(c3cccc(F)c3)C2)C1` (stereo not drawn), 2.7%.
As to `c1cncc(C2COC3(CCN(CC4CC4)CC3)C2)c1` (stereo not drawn), the Percent Effect came out at 5.41%.
Same read-out and setting: in the case of `Cc1nc(C2CCCN(C(=O)c3ccc(OCC4CC4)cc3)C2)no1` (stereo not drawn) it was 15.8%; in that of `Cc1ncsc1C(=O)NC1CCN(CCC(N)=O)CC1`, 15.6%.
`CCn1cc(N)c(C(=O)NCc2cnn(C)c2)n1`: the Percent Effect was 5.2%.
On to `O=C(NCCNc1ccc(C(F)(F)F)cn1)c1ccc(Br)cc1F`, for which the Percent Effect worked out at 10.4%.
In the case of `CCc1ccc(C(=O)N2CCCC(c3noc(CC)n3)C2)o1` (stereo not drawn), the Percent Effect was 2.6%.
With `CN(c1ccc(C(=O)NCCCN2CCOCC2)c(Cl)c1)S(C)(=O)=O`, the Percent Effect came out at 5.2%.
Turning to `CCN1CCCC1CN(CCN(C)C)S(=O)(=O)c1ccc(C#N)cc1` (stereo not drawn), the Percent Effect is 5.48%.
Still for that read-out and setting: with `CN(C)C(C)(C)CNC(=O)C(C)(C)c1ccccc1F` the figure was 9.72%; with `Cc1cccc(CCC(=O)N2CCOCC2c2c(C)n[nH]c2C)c1` (stereo not drawn), -5.48%.
Turning to `COc1ccc(NC(=O)c2ccc[nH]2)c(N2CCN(C(C)=O)CC2)n1`, the Percent Effect turned out to be 10.8%.
The same measure, in the same setting: with `CS(=O)(=O)NCC1CCCN(C(=O)Nc2ccccc2Cl)C1` (stereo not drawn) the figure was 13.2%; with `O=c1cc2c(nn1CN1CCOCC1)CCC2`, 14.7%; with `CN(C)C(CNC(=O)c1cccc(-n2cnnn2)c1)c1ccccc1Cl` (stereo not drawn), 2.74%.
For `COc1cccc2c1ccn2CCNC(=O)C(C)C`, the Percent Effect is 20%.
Regarding `CCc1ncncc1C(=O)N1CCCN(Cc2ccc(C)cc2)CC1`, the Percent Effect is 2.63%.
With `CC(NC1(CNC(=O)C(C)(C)C#N)CCOCC1)c1ccccc1` (stereo not drawn), the Percent Effect was found to be 0%.
`COc1ccc(CN2C[C@@H]3OCCN(CC4CCCO4)[C@@H]3C2)cc1` (stereo partly drawn): the Percent Effect was 10.8%.
Same read-out and setting: with `Cc1cc(C)c(CNC(=O)N2CCN(c3cnccn3)CC2)c(=O)[nH]1` the figure was 18.4%; with `Cc1nc(CN(Cc2cccs2)C2CCS(=O)(=O)C2)oc1C` (stereo not drawn), 15.8%; with `CCOc1ccc(S(=O)(=O)NC(=O)CCC2CCCO2)cc1` (stereo not drawn), 13.5%.
The same measure, in the same setting: in the case of `CC(C)NC(=O)N1CC[C@@H]2CN(Cc3ccccc3)S(=O)(=O)[C@@H]2CC1` it was -13.5%; in that of `CN(Cc1ccc(F)cc1)C(=O)CN1CCCC(Cn2cncn2)C1` (stereo not drawn), 2.53%; in that of `CNS(=O)(=O)c1ccc(C(=O)N2CCCC(n3cccn3)C2)cc1` (stereo not drawn), 13.2%.
Still for that read-out and setting: with `Cc1ccc(F)c(-n2nnc(C(=O)O)c2-c2ccncc2)c1` the figure was 13.2%; with `CN(C)c1ccc(C(=O)NCC2(O)CCOCC2)cc1`, 2.7%; with `CNS(=O)(=O)CCCN1CCCC1c1cc(C)on1` (stereo not drawn), 0%.
For the compound `CCN1CC2(CC1=O)CN(Cc1cccs1)CCN(C(=O)C(C)C)C2` (stereo not drawn), the Percent Effect was -5.41%.
